# Only some compounds are listed: those with a hit (about 2.1% of all), similar ones and a draw of the others.
# TRPM1 prom inh: inhibitors of MITF-dependent TRPM1 promoter reporter, primary screen, cell-based, SK-MEL-5, single point, luciferase; SK-MEL-5 TRPM1 promoter luciferase, 24 h; inhibition, % at 12.5 µM; hit rate 0.83% among 330,000;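 active means mean inhibition across replicates of 60% or more, whatever share of single replicates reaches that level; inconclusive means some that reach 60%, reason not given; inactive means mean inhibition across replicates below 60%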
# LMP1 NFkB inh: EBV LMP1-driven NF-kappaB luciferase reporter inhibitors, primary screen, cell-based, luminescence, single point; hit rate 0.69% among 350,000; inhibition, % at 12.5 µM; LMP1-induced NF-kappaB luciferase reporter cells; in the data active means inhibition above about 41%; inconclusive means no clear call, values can overlap the other calls;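 further: 0% = neutral control wells and 100% = reference inhibitor control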
# PAX8 inh HTS: inhibitors of PAX8-driven TPO luciferase reporter, primary screen, RMG-I cells, single concentration. SteadyGlo, 24 h. inhibition, % at 12.6 µM. hit rate 1.2% among 360,000;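 active means mean replicate inhibition at least 60% with every replicate also reaching 60%; inconclusive means only one of the two criteria is met; inactive means mean below 60% and not all replicates reaching 60%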;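 further: luciferase light reporting Pax8 driven TPO promoter activity; plate controls were median of neutral control wells for no effect and mitoxantrone controls for full effect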
# Shn3 inh set2: reduction of Shn3 3'UTR firefly luciferase signal, primary screen, Schnurri-3 inhibitor project, cell-based, Clone20 osteoblasts, set 2. Clone20 osteoblast Shn3 3'UTR firefly luciferase, 24 h. inhibition, % at 12.5 µM. hit rate 0.52% among 360,000;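 active means mean inhibition of at least 75% with every replicate also reaching 75%; inconclusive means mean inhibition at least 75% but some replicate below; inactive means mean inhibition below 75%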;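 further: 0% = median of neutral control wells and 100% = pilot-screen positive control compound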
# aSyn UTR inh: MLPCN primary screen, SNCA 5' untranslated region; alpha-synuclein 5'UTR reporter, inhibitor activity; inhibition, % (tested at 7.5 µM); hit rate 0.82% among 300,000; in the data active means inhibition above about 60%; inconclusive means no clear call, values can overlap the other calls;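 further: H4 neuroglioblastoma cells stably carrying SNCA 5'UTR luciferase fusion; 0% = DMSO wells and 100% = positive control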
# Starred values were filed as active, the others as inactive; ? = inconclusive; . = no result given.
SMILES,TRPM1 prom inh,LMP1 NFkB inh,PAX8 inh HTS,Shn3 inh set2,aSyn UTR inh
O=C(N/N=C/c1cccs1)C(=O)Nc1cccc(Cl)c1,-9.2,-6.2,-13.8,-6.6,-11.7
COc1ccc(C[C@H]2CN3C(=NC[C@@H]3Cc3ccccc3)N2CCNC(=O)CCC2CCCCC2)cc1,97.8*,0.4,45.5,84.0,15.3
CCN(CC)S(=O)(=O)c1cccc(NC(=O)CNc2cccc(S(=O)(=O)N3CCCC3)c2)c1,43.7,25.2,.,86.8*,30.8
Cc1ccc(S(=O)(=O)CC2CSc3nc(N)cc(=O)n32)cc1 (configuration not stated),5.8,-2.4,.,-6.0,-27.5
C[C@@H]1CCCCO[C@@H](CN(C)Cc2ccc(Cl)c(Cl)c2)[C@H](C)CN([C@H](C)CO)C(=O)c2cc(NC(=O)Nc3ccccc3)ccc2O1,.,.,90.1*,.,.
N#C/C(N=Nc1ccccc1O)=N\Nc1ccccc1O,69.1*,-25.6,26.9,34.5,28.6
COc1ccc(-n2nnnc2SCC(=O)NC2CC2)cc1,5.3,0.2,75.3*,2.7,.
CC(C)C(=O)NC(c1ccc(Cl)cc1Cl)c1ccc2cccnc2c1O (configuration not stated),26.6,?,59.8,87.0*,92.3*
CN(C)CCCNC(=O)c1ccc(-c2nc(-c3ccc(Cl)cc3)cs2)cc1,82.7*,-20.6,-5.6,7.8,117.6*
O=C(NCCCN1CCN(c2ccc(F)cc2)CC1)NC12CC3CC(CC(C3)C1)C2,2.7,0.6,5.4,7.9,-11.4
COc1ccc(-c2cn3nc4c(nc3n2)CCCC4)cc1,57.1,62.3*,.,-15.8,.
Cn1nc(-c2ccc(Cl)cc2)nc2c(=O)n(C)c(=O)nc1-2,.,.,.,117.7*,110.4*
COc1ccc(-c2cn(CC[C@H]3CC[C@H](NC(=O)Cc4ccccn4)[C@@H](CO)O3)nn2)cc1,.,.,85.7*,.,.
O=S(=O)(NCc1ccccc1Cl)c1ccc(-n2cnnn2)cc1,-4.2,2.6,-2.4,-4.0,10.1
COc1cccc(S(=O)(=O)Nc2ccc3c(c2)[C@@H]2C[C@H](CC(=O)N4CCCCC4)O[C@H](CO)[C@@H]2O3)c1,.,.,1.7,.,.
C[C@@H]1CN([C@@H](C)CO)C(=O)c2cc(NC(=O)Nc3cccc4ccccc34)ccc2O[C@@H]1CN(C)Cc1ccc2c(c1)OCO2,.,.,76.2*,.,.
Cc1ccccc1C(=O)N1CCN(c2ccc(NC(=O)c3ccc([N+](=O)[O-])o3)cc2)CC1,80.5*,-0.9,9.1,99.4*,-167.8
O=C(O)c1cc2nccc(-c3ccco3)n2n1,4.9,-9.0,-17.2,.,-21.2
CC(C)Cc1nc2oc3c(NCC(C)O)ncnc3c2c2c1CCCC2 (configuration not stated),12.7,-1.9,-17.1,1.9,52.5
C[C@@H]1CCCCO[C@@H](CN(C)Cc2ccncc2)[C@H](C)CN([C@H](C)CO)C(=O)c2cc(NC(=O)Nc3ccc(C(F)(F)F)cc3)ccc2O1,.,.,99.1*,.,.
C[C@@H]1CN([C@H](C)CO)C(=O)c2cc(NC(=O)NC3CCCCC3)ccc2O[C@@H](C)CCCCO[C@H]1CN(C)Cc1ccc(C(F)(F)F)cc1,.,.,105.1*,.,.
Cc1cc(C(=O)Nc2cccc3c2O[C@@H](CN(C)C)[C@H](C)CN([C@@H](C)CO)C3=O)n(C)n1,.,.,-16.3,.,.
O=S(=O)(/N=C/c1ccccc1O)c1cccs1,-4.8,-1.0,.,0.6,22.5
CCOc1cc(N2CCOCC2)c(OCC)cc1NC(=O)c1cc(-c2ccco2)nc2ccccc12,16.9,4.4,.,92.3*,113.9*
C=CCN=C1NN=C(c2cc(C)n(CCOC)c2C)CS1,24.3,44.9*,56.0,4.4,85.8*
SMILES,TRPM1 prom inh,LMP1 NFkB inh,PAX8 inh HTS,Shn3 inh set2,aSyn UTR inh
Cc1ccc(C(=O)Nc2cccc(C(F)(F)F)c2)cc1Nc1ncnc2nc[nH]c12,.,44.3*,39.2,51.1,77.9*
C[C@H](CO)N1C[C@H](C)[C@@H](CN(C)Cc2ccc(-c3ccccc3)cc2)Oc2c(NS(C)(=O)=O)cccc2C1=O,.,.,-4.6,.,.
COc1cc(Br)cc(/C=N/NC(=O)Cc2ccc(C(F)(F)F)cc2[N+](=O)[O-])c1O,13.1,21.0,23.7,20.4,67.5*
COc1ccc(NC(=O)CCCNC(=O)Cn2cnc3sc(C)c(C)c3c2=O)cc1Cl,-4.2,-15.6,7.4,7.7,-3.5
CN(C[C@H]1N[C@@H](CO)[C@@H]1c1ccc(C2=CCCC2)cc1)C(=O)c1ccncc1,.,.,80.7*,.,.
CC(C)(C)c1cc[n+](C2=C([O-])c3ccccc3C(=O)/C2=N\S(=O)(=O)c2cccs2)cc1,.,.,51.2,29.6,68.7*
CC(C)N1CCN(c2ccc(OC[C@H]3CO[C@](Cn4cncn4)(c4ccc(Cl)cc4Cl)O3)cc2)CC1,-8.5,56.3*,16.4,2.2,.
O=C(O)c1ccccc1NC(c1ccccc1)c1ccc2cccnc2c1O (configuration not stated),3.7,16.2,70.9*,-1.5,.
Cc1ccc(CSc2nnc(CC(=O)Nc3ccc(C)cc3)n2C)cc1,5.8,0.0,.,-5.0,18.9

# Screens: PubChem BioAssay, Broad Institute
